Compounds with a hit are over-represented: about 9.3% of the library has one in this group of screens.
Rab9 promoter act – activators of Rab9 promoter; Huh7 Rab9 promoter-luciferase reporter, luminescence, 24 h; AID 485297; 320,000 compounds, 2.8% hits; Potency, µM (series often up to 9.22 µM), for inactives: at the highest dose activation, negative = inhibition, usual class: activators; also: % of control where 0% means no effect; nearly all actives have a fitted effect of over 60% in size
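Stable Rab9-luc Huh7, 1500 cells/well, 2 h settle; cmpd in DMSO, 24 h, 37 °C/5% CO2; luciferase reagent 10 min RT; luminescence.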
FLuc counter – counter-screen for miR-21 project: firefly luciferase inhibitors or activators. P08659. purified FLuc, Km substrates, luminescence inhibition. Potency, µM (titrated, usually from 57.5 µM), for inactives: at the top dose activity change, negative = inhibition, actives largely listed as inhibitors. 360,000 compounds, 6.9% hits. AID 588342;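 also: plate controls were vehicle for no effect and reference inhibitor for full effect; nearly all actives have a fitted effect of over 55% in size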
Target sequence (P08659 whole entry, looked up): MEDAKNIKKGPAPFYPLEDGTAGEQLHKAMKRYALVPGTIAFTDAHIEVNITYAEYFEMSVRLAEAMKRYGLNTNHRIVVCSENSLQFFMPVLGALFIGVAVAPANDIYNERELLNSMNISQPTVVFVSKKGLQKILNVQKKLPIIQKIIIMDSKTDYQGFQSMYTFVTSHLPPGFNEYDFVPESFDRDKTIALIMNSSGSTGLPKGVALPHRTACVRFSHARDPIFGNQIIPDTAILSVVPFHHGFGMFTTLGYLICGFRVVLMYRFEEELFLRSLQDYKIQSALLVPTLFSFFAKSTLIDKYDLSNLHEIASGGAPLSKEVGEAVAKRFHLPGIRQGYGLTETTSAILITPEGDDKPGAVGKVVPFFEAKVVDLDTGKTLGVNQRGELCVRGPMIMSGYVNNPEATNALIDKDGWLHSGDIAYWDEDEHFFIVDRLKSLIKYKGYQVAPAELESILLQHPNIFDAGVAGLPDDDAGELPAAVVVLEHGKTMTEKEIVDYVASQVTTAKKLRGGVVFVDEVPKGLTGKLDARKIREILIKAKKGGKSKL
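Biochemical qHTS of compounds, final roughly 60 µM downward over six points, against 10 nM purified firefly luciferase using Km concentrations of substrates (10 uM D-luciferin, 10 uM ATP) in Tris acetate pH 7.5 buffer; luminescence output.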
ELG1 genotox – inducers of genotoxicity in HEK293T ELG1-luciferase cells; HEK293T ELG1-luciferase reporter, luminescence, 16 h; Potency, µM (doses to about 46 µM), inactives show top-dose activity change, positive = activation, usual class: activators; 330,000 compounds, 1.3% hits; also: % of control where 0% means no effect; nearly all actives have a fitted effect of over 60% in size
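DMSO vehicle served as control against compound-treated ELG1-luciferase HEK293T cells; exposure lasted 16 hr at 37 °C and 5% CO2, followed by ONE-Glo luminescence detection after 30 min.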
ELG1 DNA repair – inhibitors of ELG1-dependent DNA repair in HEK293T cells. HEK293T ELG1-luciferase reporter, luminescence, 16 h; DNA damage induced by 5-fluorouridine. Potency, µM (highest dose often 46.1 µM), inactives show at the top dose activity change, negative = inhibition, usual class: inhibitors. 330,000 compounds, 2.3% hits; also: % is scaled to controls: 0 for no effect and ±100 for the full control effect; nearly all actives have a fitted effect of over 55% in size
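Quantitative HTS, concentration-response format. 2,000 cells/well co-treated with 5-fluorouridine and compound, 16 hr in 5% CO2 at 37 °C; ONE-Glo luminescence read after 30 min.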
SMN2 splice up – increases expression of the SMN2 splice variant; HEK293 SMN2-luciferase splicing reporter, luminescence, 30-36 h; Potency, µM (series often up to 46.1 µM), without a hit: at the highest dose activity change, positive = activation, usual class: activators; 210,000 compounds, 2.8% hits; also: % of control where 0% means no effect; nearly all actives have a fitted effect of over 55% in size
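qHTS luciferase splicing reporter: luminescence rises when SMN2 exon 7 is included in transfected HEK293 cells. Compound exposure lasted 30-36 h at 37C, with 4.5 mM final sodium butyrate as control, followed by a ONE-Glo read.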
NPC1 prom act – NPC1 promoter activation | Huh7 NPC1 promoter luciferase reporter, 24 h | Potency, µM (series often up to 9.22 µM), inactives show top-dose activation, usual class: activators | 320,000 compounds, 2.4% hits | AID 485313; also: % of control where 0% means no effect; nearly all actives have a fitted effect of over 60% in size
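Readout is luciferase luminescence, reflecting NPC1 promoter activation in stably transfected Huh7 cells after 24 h compound exposure at 37 °C in reduced-serum medium with 10% FBS.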
Numbers without * were called inactive; ? = inconclusive; / = no result given; [ ] = another dose, or the depositor's remark. Calls follow the shape of the dose curve; as a rule, active = well fitted curve in the direction sought with a large enough effect; inconclusive = small, poorly fitted or top-dose-only effect, or another doubt; inactive = no such curve, though single readings can be large; an effect the other way counts as inactive or inconclusive. Potency is read from the fitted curve at half-maximal effect.

SMILES | Rab9 promoter act | FLuc counter | ELG1 genotox | ELG1 DNA repair | SMN2 splice up | NPC1 prom act
CCOC(=O)c1c(N)sc(C(=O)Nc2ccccc2)c1C | 0.316µM* | 1.2µM* | ? | ? | / | 0.447µM*
Cc1ccc(NC(=S)/N=C(\N)Nc2nc(C)c3ccccc3n2)cc1C | -9.6% | 10.7µM* | -1.5% | ? | -28.9% | -8.3%
CC(=O)Nc1ccc(NC(=O)c2cccc3ccccc23)cc1 | -5.4% | 1.7% | -23.3% | -0.6% | / | -3.8%
CCOc1cc(C=O)ccc1OCC(=O)N1CCCC1 | -3.2% | 1.7% | -0.3% | 11.7% | / | -9.6%
Cc1nc2cc(CO)ccc2s1 | 6.5% | 11.5% | -1.5% | 13.9% | 5.7% | 0.2%
Cc1cccnc1NC(=O)Nc1ccc(F)cc1 | ? | ? | ? | ? | 17.2% | ?
Fc1ccc(N/N=C/c2ccc(N3CCOCC3)cc2)c(F)c1 | 2µM* | 12µM* | ? | ? | 11.2µM* | 2.51µM*
NS(=O)(=O)c1cccc(NC(=O)c2cccc(Oc3ccccc3)c2)c1 | 6.2% | 10.7µM* | 3.8% | -19.2% | / | 6.1%
Cc1ccccc1/C=C1\OC(=O)c2ccccc21 | -3.4% | ? | 3.5% | 11.5% | -2.6% | -1.8%
Cc1ccc(C)c(N2CCN(C(=O)C(C)n3nc(C)c4sc5ccccc5c4c3=O)CC2)c1 (centres undefined) | / | 15.1µM* | / | / | / | /
CCOCCc1nn2c(=O)cc(COC(=O)COc3ccc(C)c(C)c3)nc2s1 | / | 1.0% | / | / | / | /
Cc1nc2ccccc2c2oc(C(=O)NCCN3CCCCC3C)cc12 (centres undefined) | 0.0% | 5.2% | 8.0% | -3.2% | 5.4% | -1.3%
Cc1c(Cl)cccc1NC(=O)C1CCN(c2nc3ccccc3[nH]2)CC1 | / | -1.7% | / | / | / | /
NC(=O)c1nsc(C(=O)N(Cc2ccco2)C(C(=O)NCc2ccc(F)cc2)c2ccc(O)cc2)c1N (centres undefined) | -2.4% | 0.3% | -18.7% | 11.6µM* | / | -4.1%
CCCCn1c(/N=C/c2ccc(N(C)C)cc2)nc2ccccc21 | -2.1% | 1.9µM* | -0.9% | -3.1% | -20.2% | -0.1%
COc1ccc(CC(=O)Nc2c3c(nn2C(C)(C)C)CS(=O)(=O)C3)cc1OC | -0.3% | 0.0% | 14.8% | 14.1% | / | -4.5%
COc1ccc(NC(=O)c2ccc(COc3ccc(C)cc3)o2)cc1 | 28.5% | 10.7µM* | 5.1% | -1.3% | / | 25.6%
CCOC(=O)C(C)/C(C)=N/NC(=O)CCC(=O)Nc1cc(C)ccc1C (centres undefined) | -3.5% | -0.3% | -4.4% | -5.7% | 13.0% | -3.2%
O=C(CSc1nnc2c(n1)[nH]c1ccc(S(=O)(=O)N3CCOCC3)cc12)Nc1ccccc1Cl | -0.7% | 2.2% | -11.0% | -20.6% | -15.1% | -3.3%
CC1=NN(c2ccccc2)C(=O)C1N=Nc1ccc(S(N)(=O)=O)cc1 (centres undefined) | 10.8% | -1.6% | 3.5% | 0.0% | / | 5.4%
CCC1=NN2C(=N)/C(=C\c3cccn3-c3ccc(Cl)cc3)C(=O)N=C2S1 | -0.9% | ? | -15.1% | ? | -11.6% | 0.0%
C=CCn1c(=NC(=O)c2cc(-c3cccs3)nc3ccccc23)sc2cc(S(N)(=O)=O)ccc21 | -5.3% | 5.2% | -12.0% | 18.4µM* | ? | -11.1%
CN(C)C=Nc1ccccc1C1C=NNC1=O (centres undefined) | -2.7% | ? | -0.4% | 7.4% | / | 0.0%
CCC(C)c1ccccc1NC(=O)c1cc2cccc([N+](=O)[O-])c2[nH]1 (centres undefined) | -0.2% | ? | -10.0% | 20.6µM* | / | 18.2%
CCc1noc(C)c1C(=O)NCCc1ccc(F)cc1 | -2.4% | 1.8% | 0.3% | 8.2% | / | -1.3%
SMILES | Rab9 promoter act | FLuc counter | ELG1 genotox | ELG1 DNA repair | SMN2 splice up | NPC1 prom act
COc1ccc(NC(=O)c2ccc(NC(=O)CCS(=O)(=O)c3cccs3)cc2)cc1Cl | / | 4.9% | / | / | 15.8µM* | /
O=C(NCCc1ccccc1)Nc1ccc2c(c1)OCO2 | 1.41µM* | 10.7µM* | ? | ? | 14.1µM* | 2.51µM*
CCOc1cc(/C=N/Nc2cccc(C(=O)O)c2)ccc1OCC(=O)N1CCCCC1 | 4.47µM* | 21.3µM* | ? | ? | 11.2µM* | 3.98µM*
COc1ccc(CCNC(=O)CCCN2C(=O)c3ccccc3C2=O)cc1 | -7.9% | 3.6% | 3.2% | -14.9% | 3.1% | 0.3%
CC(=O)N(C)c1ccc(NC(=O)Nc2ccccc2C)cc1 | 2.82µM* | 12µM* | 20.6µM* | ? | 12.6µM* | ?
Cc1ccccc1Cn1c(=O)n(CC2CCC(C(=O)N3CCC(C)CC3)CC2)c(=O)c2sccc21 (centres undefined) | / | -13.2% | / | / | / | /
Cn1c(=O)c2c(nc(N3CCN(Cc4ccccc4)CC3)n2CCSc2ncccn2)n(C)c1=O | -6.8% | -2.2% | 10.4% | 5.17µM* | -8.6% | -1.2%
COCCCNC(=O)C[C@H]1C[C@H](C(=O)N(C(C)C)C(C)C)[C@@]2(C)c3[nH]c4ccc(Cl)cc4c3CCN2C1=O | / | / | -0.1% | -15.1% | / | /
Cc1ccc(Nc2nc(N)nc(CSc3nc(C)cc(C)n3)n2)cc1 | / | -13.9% | / | / | -3.5% | /
O=C(OCC(=O)N1CCc2ccccc21)c1c2c(nc3ccccc13)CCCCC2 | 1.5% | 4.26µM* | -10.7% | 23.1µM* | 3.0% | 2.6%
Cc1ccc(CCNC(=O)c2ccc3c(c2)nc2n3CCOC2)cc1 | / | -17.9% | / | / | / | /
COc1ccc(/C=C2\SC(=S)N(CC3CCCO3)C2=O)cc1 (centres undefined) | 25.1% | 10.7µM* | 9.6% | ? | / | 6.0%
Cc1ccc(-c2ccc(NC(=O)C3C4C=CC(C4)C3C(=O)O)cc2)o1 (centres undefined) | 3.16µM* | 15.1µM* | 14.9% | ? | -28.5% | 3.55µM*
O=[N+]([O-])c1ccc(O)c(C=Nc2ccc3nc(-c4ccccc4)[nH]c3c2)c1 | 3.16µM* | 5.36µM* | ? | ? | 10.2%[1.84 µM] | ?
CCOC(=O)C1(CCCc2ccccc2)CCN(C(=O)C2CCCN(C(N)=O)C2)CC1 (centres undefined) | 2.1% | -1.3% | -3.2% | -19.1% | / | -8.3%
O=C(/C(C=Nc1ccc(Br)cc1)=C(/O)c1ccco1)C(F)(F)F | 3.16µM* | 6.01µM* | ? | ? | 14.1µM* | ?
COc1ccc(Cn2c(C3CC3)nc3ccc(NC(=O)c4ccco4)cc3c2=O)cc1 | 21.5% | 15.1µM* | ? | ? | ? | 3.16µM*
Cc1cc(NC(=O)c2ccc(Br)o2)cc(-c2nc3ccccc3o2)c1O | / | -19.9% | / | / | ? | /
Cc1cnc(NC(=O)C2CCCO2)s1 (centres undefined) | 13.8% | 2.1% | -0.6% | 10.2% | -3.3% | -6.8%
CCCCSc1nnc(-c2ccc(C)cc2)n1C | 3.55µM* | ? | 3.1% | ? | ? | 3.98µM*
Nc1cn(C2OC(CO)C(O)C2O)c(=O)[nH]c1=O (centres undefined) | 4.9% | 4.8% | -0.2% | 0.0% | / | -3.3%
Cc1ccc(S(=O)(=O)N(C(=O)c2ccncc2)c2ccc(OC(=O)c3ccncc3)c3ccccc23)cc1 | 9.0% | ? | -13.2% | 18.4µM* | -14.4% | 4.6%
CCOc1cccc(/C=C/c2cc(C(=O)O)c3ccccc3n2)c1OC | 4.47µM* | 1.07µM* | ? | ? | / | 2µM*

Compound activity: PubChem, National Center for Advancing Translational Sciences (NCATS)
